Results: PubChem BioAssay AID1159580 (chemical genetic matrix, 2015)
“And” between values parts separate entries of the source, which are not always exact repeats. Identical values can stand only once. The whole screen tested about 5,500 compounds, of which about 2,000 (36%) were called active. About 18% were inconclusive and are not listed. No stated cut-off is given here; in the data, active means normalized growth mostly below about 0.91 (no sharp cut-off); inconclusive means no clear call, values can overlap the other calls; inactive means mostly above about 0.92. This is one part of the list.

Experiment: chemical genetic growth profiling, strain panel (AID 1159580);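 further: tested at 20 µM; growth read once vehicle control cultures reached saturation at 30 °C; 1 = growth at the plate median or of vehicle wells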
Conditions: S. cerevisiae deletion strains, growth OD
[1] = locus YAL013W, strain DEP1, stronger effect = lower value
[2] = locus YGR078C, strain PAC10, stronger effect = lower value
[3] = locus YMR307W, strain GAS1, stronger effect = lower value

Measured: normalized growth

N[C@@H](Cn1oc(=O)[nH]c1=O)C(=O)O
inactive: [1] 1.01 | locus YAL040C, strain CLN3, stronger effect = lower value 0.975 | locus YCL061C, strain MRC1 (second series), stronger effect = lower value 0.991 | locus YDR150W, strain NUM1, stronger effect = lower value 0.996 | locus YDR363W, strain ESC2, stronger effect = lower value 0.968 | locus YER002W, strain NOP16, stronger effect = lower value 0.979 | [2] 0.979 | locus YMR263W, strain SAP30, stronger effect = lower value 1.01 | [3] 1.02 | locus YNL153C, strain GIM3, stronger effect = lower value 0.996 | locus YNL175C, strain NOP13, stronger effect = lower value 0.99 | locus YNL197C, strain WHI3, stronger effect = lower value 0.972 | locus YNL224C, strain SQS1, stronger effect = lower value 0.989 | locus YOR083W, strain WHI5 (second series), stronger effect = lower value 0.961

CC(CCC(=O)O)[C@H]1CCC2C3CC[C@@H]4C[C@H](O)CC[C@]4(C)C3CC[C@@]21C (some centres undefined)
0.762 (active) and 0.955 (inactive): locus YHR030C, strain SLT2, stronger effect = lower value
inactive: locus YAL021C, strain ccr4, stronger effect = lower value 0.982 | locus YAL026C, strain drs2, stronger effect = lower value 0.946 | locus YAL030W, strain snc1, stronger effect = lower value 0.989 | locus YBL061C, strain skt5, stronger effect = lower value 1.03 | locus YBR021W, strain FUR4, stronger effect = lower value 0.932 | locus YBR023C, strain chs3, stronger effect = lower value 0.924 | locus YBR171W, strain sec66, stronger effect = lower value 1.01 | locus YBR229C, strain ROT2, stronger effect = lower value 1.04 | locus YBR231C, strain swc5, stronger effect = lower value 0.939 | locus YBR279W, strain paf1, stronger effect = lower value 1.01 | locus YCL011C, strain gbp2, stronger effect = lower value 0.974 | locus YCL029C, strain bik1, stronger effect = lower value 0.993 | locus YCL061C, strain MRC1, stronger effect = lower value 0.931 | locus YCL069W, strain vba3, stronger effect = lower value 1 | locus YCR088W, strain abp1, stronger effect = lower value 0.993 | locus YDL005C, strain med2, stronger effect = lower value 1.01 | locus YDL040C, strain nat1, stronger effect = lower value 1.03 | locus YDL185W, strain tfp1, stronger effect = lower value 1.04 | locus YDR001C, strain nth1, stronger effect = lower value 1.02 | locus YDR069C, strain doa4, stronger effect = lower value 0.947 | locus YDR101C, strain arx1, stronger effect = lower value 0.977 | locus YDR159W, strain sac3, stronger effect = lower value 0.925 | locus YDR195W, strain ref2 1.07 | locus YDR297W, strain sur2, stronger effect = lower value 1 | locus YDR318W, strain mcm21, stronger effect = lower value 0.951 | locus YDR334W, strain swr1, stronger effect = lower value 0.989 | locus YDR335W, strain msn5, stronger effect = lower value 0.926 | locus YDR388W, stronger effect = lower value 1.01 | locus YEL003W, strain gim4, stronger effect = lower value 0.94 | locus YEL037C, strain rad23, stronger effect = lower value 0.994 | locus YEL061C, strain CIN8 (second series), stronger effect = lower value 1.01 | locus YER016W, strain bim1, stronger effect = lower value 1 | locus YER110C, stronger effect = lower value 1.07 | locus YER111C, strain swi4, stronger effect = lower value 1.01 | locus YER155C, strain BEM2 (second series), stronger effect = lower value 1.04 | locus YER167W, strain BCK2, stronger effect = lower value 0.906 | locus YFR010W, strain ubp6, stronger effect = lower value 0.982 | locus YGL078C, strain dbp3, stronger effect = lower value 0.926 | locus YGL167C, strain pmr1, stronger effect = lower value 0.988 | locus YGL227W, strain vid30, stronger effect = lower value 1 | locus YGL240W, strain doc1, stronger effect = lower value 0.89 | locus YGL253W, strain hxk2, stronger effect = lower value 0.989 | locus YGR252W, strain gcn5, stronger effect = lower value 0.792 | locus YHR013C, strain ard1, stronger effect = lower value 1.01 | locus YHR027C, strain rpn1, stronger effect = lower value 0.94 | locus YHR079C, strain IRE1 (second series), stronger effect = lower value 1.06 | locus YHR079C, strain IRE1, stronger effect = lower value 0.955 | locus YHR200W, strain rpn10, stronger effect = lower value 1.02 | locus YIL073C, strain SPO22, stronger effect = lower value 0.937 | locus YIL125W, strain kgd1, stronger effect = lower value 1.04 | locus YIR030C, strain dcg1, stronger effect = lower value 1.04 | locus YJL092W, strain hpr5, stronger effect = lower value 0.966 | locus YJL115W, strain asf1, stronger effect = lower value 1.01 | locus YJL129C, strain trk1, stronger effect = lower value 0.914 | locus YJL134W, strain LCB3, stronger effect = lower value 1.04 | locus YJL154C, strain vps35, stronger effect = lower value 0.997 | locus YJL164C, strain tpk1, stronger effect = lower value 0.92 | locus YJL187C, strain SWE1, stronger effect = lower value 0.979 | locus YJR066W, strain TOR1, stronger effect = lower value 0.952 | locus YKL009W, strain mrt4, stronger effect = lower value 0.935 | locus YKL068W, stronger effect = lower value 1.05 | locus YKL085W, strain MDH1 (second series), stronger effect = lower value 1.03 | locus YKL085W, strain MDH1, stronger effect = lower value 1.03 | locus YKL160W, strain elf1, stronger effect = lower value 0.927 | locus YKR026C, strain gcn3, stronger effect = lower value 1.02 | locus YKR091W, strain srl3, stronger effect = lower value 1.03 | locus YLL001W, strain dnm1, stronger effect = lower value 0.933 | locus YLL026W, stronger effect = lower value 0.955 | locus YLL041C, strain sdh2, stronger effect = lower value 1.02 | locus YLR058C, strain SHM2, stronger effect = lower value 0.893 | locus YLR113W, strain HOG1, stronger effect = lower value 0.963 | locus YLR221C, strain rsa3, stronger effect = lower value 0.938 | locus YLR258W, strain gsy2, stronger effect = lower value 0.967 | locus YLR268W, strain sec22, stronger effect = lower value 0.886 | locus YLR357W, strain rsc2, stronger effect = lower value 1.07 | locus YLR370C, strain arc18, stronger effect = lower value 0.991 | locus YLR371W, strain rom2, stronger effect = lower value 1.09 | locus YLR384C, strain iki3, stronger effect = lower value 1.07 | locus YML016C, strain PPZ1, stronger effect = lower value 1.01 | locus YML032C, strain rad52, stronger effect = lower value 0.914 | locus YML120C, strain ndi1, stronger effect = lower value 0.93 | locus YML124C, strain tub3, stronger effect = lower value 1.05 | locus YMR078C, strain ctf18, stronger effect = lower value 1.06 | locus YMR125W, strain sto1, stronger effect = lower value 1.08 | locus YMR129W, stronger effect = lower value 1.03 | locus YMR223W, strain ubp8, stronger effect = lower value 0.934 | locus YMR231W, strain pep5, stronger effect = lower value 0.95 | locus YNL128W, strain TEP1, stronger effect = lower value 0.866 | locus YNL183C, strain NPR1, stronger effect = lower value 0.935 | locus YNL209W, strain ssb2, stronger effect = lower value 0.993 | locus YNL233W, strain BNI4, stronger effect = lower value 0.926 | locus YNL248C, strain rpa49, stronger effect = lower value 0.938 | locus YNL250W, strain rad50, stronger effect = lower value 1.02 | locus YNL271C, strain bni1, stronger effect = lower value 1.02 | locus YNL298W, strain CLA4, stronger effect = lower value 0.978 | locus YNL322C, strain KRE1 (second series), stronger effect = lower value 1.01 | locus YNR049C, strain mso1, stronger effect = lower value 0.987 | locus YOL012C, strain htz1 1.89 | locus YOL147C, strain pex11, stronger effect = lower value 1.02 | locus YOR061W, strain CKA2, stronger effect = lower value 0.964 | locus YOR070C, strain gyp1, stronger effect = lower value 0.953 | locus YOR080W, strain dia2, stronger effect = lower value 0.973 | locus YOR144C, strain elg1, stronger effect = lower value 1.02 | locus YOR231W, strain MKK1, stronger effect = lower value 0.97 | locus YOR265W, strain rbl2, stronger effect = lower value 0.994 | locus YOR270C, strain vph1, stronger effect = lower value 0.807 | locus YOR290C, strain snf2, stronger effect = lower value 0.937 | locus YPL106C, strain sse1, stronger effect = lower value 1.12 | locus YPL240C, strain hsp82, stronger effect = lower value 1.03 | locus YPL241C, strain CIN2, stronger effect = lower value 0.997 | locus YPL256C, strain CLN2, stronger effect = lower value 1.05 | locus YPR163C, strain tif3, stronger effect = lower value 0.968 | locus YPR167C, strain met16, stronger effect = lower value 0.991 | strain wtn01, stronger effect = lower value 0.961
0.522 (active) and 0.953 (inactive): locus YJL095W, strain BCK1, stronger effect = lower value
active: [1] 0.831 | locus YBR009C, strain hhf1, stronger effect = lower value 0.888 | locus YCL016C, strain dcc1, stronger effect = lower value 0.909 | locus YDL035C, strain GPR1, stronger effect = lower value 0.528 | locus YDL074C, strain BRE1, stronger effect = lower value 0.698 | locus YDL101C, strain DUN1, stronger effect = lower value 0.713 | locus YDL192W, strain arf1, stronger effect = lower value 0.856 | locus YDR137W, strain rgp1, stronger effect = lower value 0.452 | locus YDR162C, strain NBP2, stronger effect = lower value 0.208 | locus YDR392W, strain spt3, stronger effect = lower value 0.735 | locus YDR502C, strain sam2, stronger effect = lower value 0.878 | locus YEL061C, strain CIN8, stronger effect = lower value 0.912 | locus YER015W, strain faa2, stronger effect = lower value 0.907 | locus YER155C, strain BEM2, stronger effect = lower value 0.852 | locus YGL086W, strain mad1, stronger effect = lower value 0.923 | locus YGL173C, strain kem1, stronger effect = lower value 0.701 | locus YGL248W, strain PDE1, stronger effect = lower value 0.827 | [2] 0.757 | locus YGR135W, strain pre9, stronger effect = lower value 0.84 | locus YGR229C, strain SMI1, stronger effect = lower value 0.356 | locus YHR094C, strain hxt1, stronger effect = lower value 1.08 [resistant] | locus YHR129C, strain ARP1, stronger effect = lower value 0.791 | locus YHR142W, strain chs7, stronger effect = lower value 0.873 | locus YIL066C, strain RNR3, stronger effect = lower value 0.79 | locus YJL095W, strain BCK1 (second series), stronger effect = lower value 0.893 | locus YJL166W, strain qcr8, stronger effect = lower value 0.83 | locus YJL168C, strain set2, stronger effect = lower value 1.14 [resistant] | locus YJL187C, strain SWE1 (second series), stronger effect = lower value 0.791 | locus YJR043C, strain POL32, stronger effect = lower value 0.849 | locus YKL190W, strain CNB1, stronger effect = lower value 0.882 | locus YKR001C, strain vps1, stronger effect = lower value 0.861 | locus YLR027C, strain aat2, stronger effect = lower value 0.921 | locus YLR039C, strain RIC1, stronger effect = lower value 0.479 | locus YLR102C, strain apc9, stronger effect = lower value 1.08 [resistant] | locus YLR262C, strain YPT6 (second series), stronger effect = lower value 0.488 | locus YLR262C, strain YPT6, stronger effect = lower value 0.321 | locus YLR320W, strain mms22, stronger effect = lower value 0.706 | locus YLR330W, strain CHS5, stronger effect = lower value 0.849 | locus YLR342W, strain FKS1 (second series), stronger effect = lower value 0.566 | locus YLR342W, strain FKS1, stronger effect = lower value 0.688 | locus YLR418C, strain cdc73, stronger effect = lower value 0.74 | locus YMR058W, strain fet3, stronger effect = lower value 0.871 | locus YMR205C, strain PFK2, stronger effect = lower value 0.854 | [3] 0.456 | locus YNL067W, strain RPL9B, stronger effect = lower value 0.756 | locus YNL071W, strain lat1, stronger effect = lower value 0.809 | locus YNL307C, strain MCK1, stronger effect = lower value 0.795 | locus YNR052C, strain pop2, stronger effect = lower value 0.838 | locus YOR001W, strain rrp6, stronger effect = lower value 0.851 | locus YOR069W, strain VPS5, stronger effect = lower value 0.876 | locus YOR083W, strain WHI5, stronger effect = lower value 0.844 | locus YOR106W, strain vam3, stronger effect = lower value 0.77 | locus YOR136W, strain idh2, stronger effect = lower value 1.08 [resistant] | locus YOR184W, strain ser1, stronger effect = lower value 0.505 | locus YOR316C, strain cot1, stronger effect = lower value 1.1 [resistant] | locus YPL051W, strain arl3, stronger effect = lower value 0.793 | locus YPL078C, strain atp4, stronger effect = lower value 0.892 | locus YPR119W, strain clb2, stronger effect = lower value 1.11 [resistant] | locus YPR141C, strain kar3, stronger effect = lower value 1.09 [resistant]
